High-throughput results: PubChem BioAssay, National Center for Advancing Translational Sciences (NCATS)
D2 PAM-1 – positively modulates the human D2 dopamine receptor allosterically; P14416; HEK293 T-REx D2, calcium flux, EC20 dopamine potentiation; potentiation, % at 10 µM; 340,000 compounds, 0.34% hits; AID 485347;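 active means potentiation over 3 SD above the plate norm, cut at about 30% in these data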
Target sequence (P14416 whole entry, looked up): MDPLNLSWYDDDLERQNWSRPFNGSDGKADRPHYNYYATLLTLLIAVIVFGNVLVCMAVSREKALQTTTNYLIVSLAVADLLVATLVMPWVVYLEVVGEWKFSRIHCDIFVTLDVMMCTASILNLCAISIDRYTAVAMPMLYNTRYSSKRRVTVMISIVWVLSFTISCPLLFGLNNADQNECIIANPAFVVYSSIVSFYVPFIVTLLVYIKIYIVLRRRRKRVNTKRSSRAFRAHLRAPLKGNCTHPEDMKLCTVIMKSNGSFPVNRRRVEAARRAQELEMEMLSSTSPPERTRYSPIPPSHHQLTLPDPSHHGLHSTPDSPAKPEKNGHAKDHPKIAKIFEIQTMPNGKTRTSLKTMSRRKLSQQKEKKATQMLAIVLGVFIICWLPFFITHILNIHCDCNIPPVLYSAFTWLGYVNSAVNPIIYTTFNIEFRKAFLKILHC
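Primary screen. Calcium kinetics in induced HEK293 T-REx D2 cells: compound pre-addition 180 s, EC20 dopamine, 180 s more.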
D2 ag-1 – D2 dopamine receptor (human) agonism; AID 485358; activation, % at 2 µM; 340,000 compounds, 0.53% hits; P14416; HEK293 T-REx D2 cells, calcium flux agonist mode;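 active means activation over 3 SD above normal in the single-dose calcium agonist read, cut at about 30% in these data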
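Tetracycline-induced HEK293 Trex cells with D2 receptor force-coupled to calcium signaling, plated overnight at 30 C and loaded with no-wash calcium dye. Calcium flux read kinetically for 180 s after compound addition; responses flag agonists.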
D2 PAM-2 – positive allosteric modulators of human D2 dopamine receptor | potentiation, % (test concentration not listed) | DiscoveRx D2 beta-arrestin cells, luminescence, 90 min; 100% = 57 uM dopamine signal | P14416 | 360,000 compounds, 0.23% hits; in the data active means potentiation above about 50%
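D2 cells co-treated with compound plus 50 nM dopamine (EC20) for 90 min at 37 deg C to detect potentiation. Beta-arrestin recruitment was read as enzyme-fragment luminescence after 1 h at ambient temperature. Full response was set by 57 uM dopamine.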
D2 ag-2 – activates the human D2 dopamine receptor | P14416 | DiscoveRx PathHunter D2 beta-arrestin, luminescence, 90 min; 100% = 57 uM dopamine signal | activation, % (test concentration not listed) | 360,000 compounds, 0.084% hits | AID 624465; in the data active means activation above about 40%
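DiscoveRx PathHunter D2 beta-arrestin cells (2,100/well) attached overnight, then compound-stimulated 90 min at 37 C in HBSS/10 mM HEPES/0.1% Tween-20 buffer; beta-galactosidase complementation read by luminescence after 1 h at ambient temperature. Dopamine 57 uM final (EC100) as control.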
D2 antag – antagonists of human D2 dopamine receptor. P14416. HEK293 TREx D2 cells, calcium flux, dopamine EC80. inhibition, % at 10 µM. 340,000 compounds, 2% hits; in the data active means inhibition above about 30%; inactive means below that, where a call was filed
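Antagonism is scored as inhibition of an EC80 dopamine-evoked calcium signal in a force-coupled, tetracycline-inducible HEK293 T-REx D2 line, with compound present 180 s before agonist.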
A number is an active result. Shown are actives, neighbours in structure and some others; about 2.4% of the full set was active somewhere.

For CC12CCC(C(=O)N(CSC(=S)N/N=C\c3ccccc3)C1=O)C2(C)C (stereo unspecified) the results were D2 PAM-1 inactive, D2 ag-1 inactive, D2 PAM-2 inactive, D2 ag-2 inactive and D2 antag 32.4.
COc1ccc(-c2noc(-c3ccc(Cl)cc3[N+](=O)[O-])n2)cc1OC was read as D2 PAM-1 inactive, D2 ag-1 inactive, D2 PAM-2 89, D2 ag-2 inconclusive and D2 antag inactive.
COc1ccc(CNCC(O)COc2cccc3c2OC(C)(C)C3)cc1 (stereo unspecified) was read as D2 PAM-1 inactive, D2 ag-1 inactive, D2 PAM-2 inactive, D2 ag-2 inactive and D2 antag 44.3.
CCCCC(CC)CNC(=O)CN1C(=O)CSc2ccc(S(=O)(=O)N3CCOCC3)cc21 (stereo unspecified) was read as D2 PAM-1 inactive and D2 ag-1 inactive.
`NC(=O)c1nn(CC(=O)Nc2cccc(S(=O)(=O)N3CCCCCC3)c2)c(=O)c2ccccc12` gave D2 PAM-1 inactive, D2 ag-1 inactive, D2 PAM-2 inactive, D2 ag-2 inactive and D2 antag inactive.
For O=C(N/N=C/C(Br)=C/c1ccccc1)c1ccc([N+](=O)[O-])cc1 the results were D2 PAM-1 inactive, D2 ag-1 inactive, D2 PAM-2 inactive, D2 ag-2 inactive and D2 antag 39.1.
For Cc1nc(-c2cc(C#N)c(=O)[nH]c2C)cs1 the results were D2 PAM-1 inactive, D2 ag-1 inactive, D2 PAM-2 inactive, D2 ag-2 inactive and D2 antag inactive.
For Cc1ccc(-c2ocnc2C(=O)Nc2ccccc2C(=O)N2CCCC2)cc1 the results were D2 PAM-1 inactive, D2 ag-1 inactive, D2 PAM-2 inactive, D2 ag-2 inactive and D2 antag 57.1.
Screening COC(=O)CN1C(=O)C(C)(C)Oc2ccc(C(=O)Nc3ccccc3F)cc21 returned D2 PAM-1 31, D2 ag-1 inactive, D2 PAM-2 inactive, D2 ag-2 inactive and D2 antag inactive.
Screening O=C(Cn1cc([N+](=O)[O-])cn1)N1CCc2ccccc21 returned D2 PAM-1 inactive, D2 ag-1 inactive, D2 PAM-2 inactive, D2 ag-2 inactive and D2 antag inactive.
For O=C(O)COc1ccccc1/C=C1\SC(=S)N(NC(=O)c2ccccc2O)C1=O the results were D2 PAM-1 inactive, D2 ag-1 inactive, D2 PAM-2 inactive, D2 ag-2 inactive and D2 antag inactive.
Screening O=C1C=C(Nc2ccc(Cl)cc2)CC(c2ccc(Cl)cc2)C1 (stereo unspecified) returned D2 PAM-1 inactive, D2 ag-1 inactive, D2 PAM-2 inactive, D2 ag-2 inactive and D2 antag 48.
O=S(=O)(c1ccc(OCC(O)CN2CCCC2)cc1)N1CCOCC1 (stereo unspecified) was read as D2 PAM-1 inactive, D2 ag-1 inactive, D2 PAM-2 inactive, D2 ag-2 inactive and D2 antag inactive.
CSc1cccc(NC(=O)CN(c2cccc(C)c2)S(C)(=O)=O)c1 was read as D2 PAM-1 inactive, D2 ag-1 inactive, D2 PAM-2 inactive, D2 ag-2 inactive and D2 antag 30.1.
`COc1ccccc1CN(Cc1c(Cl)cccc1Cl)S(=O)(=O)c1ccc(Br)cc1` gave D2 PAM-1 inactive and D2 ag-1 inactive.
For O=C(/C=C/c1ccco1)Nc1ccc(Cl)c(-c2nc3cc(Cl)ccc3o2)c1 the results were D2 PAM-1 inactive and D2 ag-1 inactive.
For CC(=O)C(C)Oc1ncn(-c2ccccc2)n1 (stereo unspecified) the results were D2 PAM-1 inactive, D2 ag-1 inactive, D2 PAM-2 inactive, D2 ag-2 inactive and D2 antag 33.4.
Screening COc1ccccc1NC(=O)CSc1nnc(-c2ccco2)n1N returned D2 PAM-1 inactive, D2 ag-1 inactive, D2 PAM-2 inactive, D2 ag-2 inactive and D2 antag 34.
Screening CCCCCCCNC(=O)COc1ccc2c(c1)C(=O)CC(C)(C)O2 returned D2 PAM-1 inactive, D2 ag-1 inactive, D2 PAM-2 inactive, D2 ag-2 inactive and D2 antag inactive.
For Cc1nc2ccc(C(=O)N3CCCC(CO)(Cc4ccc(F)cc4F)C3)cc2nc1C (stereo unspecified) the results were D2 PAM-1 inactive, D2 ag-1 inactive, D2 PAM-2 inactive, D2 ag-2 inactive and D2 antag 30.
COc1ccc(C(CC(=O)NCc2ccccc2)N2Cc3ccccc3C2=O)cc1 (stereo unspecified) was read as D2 PAM-1 inactive and D2 ag-1 inactive.
O=C(CCN1CCOCC1)NNC(=O)c1ccc(Cl)c([N+](=O)[O-])c1 was read as D2 PAM-2 inactive and D2 ag-2 inactive.
